Activity calls are given as the source filed them. Unless noted, calls follow the shape of the full dose curve.
Molecular target: KiSS-1 receptor (Homo sapiens) (UniProt Q969F8)
Experiment: Human kisspeptin (KISS1R) small molecule agonists, calcium flux assay in KISS1R-HEK293 cells (AID 1920064; active = well fitted activation curve with a large enough effect in the repeat runs)
Conditions: KISS1R-HEK293, calcium flux fluorescence, agonist; series mostly up to 76.8 µM; activation: at the top concentration
Procedure, shortened: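 Cells plated and incubated 18 h; dye added, 1 h at 37 C; compounds in DMSO pinned in; signal read at 480/540 nm every second for 3 min. Each compound tested at 15 concentrations in triplicate.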
% is scaled to controls: 0 for no effect and ±100 for the full control effect; potency is read from the fitted curve at half-maximal effect.

Chain of KiSS-1 receptor (Homo sapiens) (Q969F8 whole entry, looked up): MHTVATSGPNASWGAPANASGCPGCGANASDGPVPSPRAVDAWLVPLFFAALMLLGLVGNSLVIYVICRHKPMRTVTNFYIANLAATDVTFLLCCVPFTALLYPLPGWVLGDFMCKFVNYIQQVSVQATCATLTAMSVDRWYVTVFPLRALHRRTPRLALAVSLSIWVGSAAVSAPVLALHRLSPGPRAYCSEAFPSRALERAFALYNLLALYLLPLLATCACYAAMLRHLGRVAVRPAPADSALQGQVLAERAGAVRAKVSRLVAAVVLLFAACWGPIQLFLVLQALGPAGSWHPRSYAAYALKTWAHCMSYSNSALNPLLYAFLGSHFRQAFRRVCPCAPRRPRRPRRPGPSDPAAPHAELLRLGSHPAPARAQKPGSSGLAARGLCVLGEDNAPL

For `Cc1cccc2sc3nncn3c12`, which “activation” value is on record?
Its value is 0.982% (inactive).

With `CC1(C)CN=C(NN=C(/C=C/c2ccc(C(F)(F)F)cc2)/C=C/c2ccc(C(F)(F)F)cc2)NC1` as the compound, how does the “activation” value read?
The value was 5.51% (inactive).

With `COc1cc(CC(C)N)c(OC)cc1Br` (centres undefined) as the compound, how does the “activation” value read?
The value was 1.89% (inactive).

For `O=C(CCl)C(Cl)Cl`, which “activation” value is on record?
The value was 1.3% (inactive).

With `CCC1(c2ccccc2)C(=O)NC(=O)NC1=O` as the compound, how does the “activation” value read?
Its value is -0.19% (inactive).

With `O=c1[nH]c(Cl)c(Cl)cc1Cl` as the compound, how does the “activation” value read?
The value was -2.61% (inactive).

For `CC(=O)[O][Sn]([c]1ccccc1)([c]1ccccc1)[c]1ccccc1`, which Potency is on record?
The Potency was 49 µM (active).

For `C=C(Cl)CSC(=S)N(CC)CC`, which “activation” value is on record?
Its value is -5.8% (inactive).

With `ClC(Cl)C(Cl)Cl` as the compound, how does the “activation” value read?
The value was 1.59% (inactive).

Which “activation” value does the source give for `CC(=O)CCc1ccc2c(c1)OCO2` here?
Its value is -1.16% (inactive).

For `CN(C)C(=O)Nc1cccc(OC(=O)NC(C)(C)C)c1`, which “activation” value is on record?
The value was 0.759% (inactive).

For `CNC(=O)Oc1ccc(N(C)C)c(C)c1`, which “activation” value is on record?
The value was -1.13% (inactive).

Which “activation” value does the source give for `COP(=O)(OC)O/C(=C\Cl)c1cc(Cl)c(Cl)cc1Cl` here?
Its value is -0.0392% (inactive).

Which “activation” value does the source give for `CC(C)(C)c1ccc(OP(=O)(Oc2ccccc2)Oc2ccccc2)cc1` here?
Its value is 5.94% (inactive).

For `CC[C@H]1C[C@H]2[C@@H]3CCC4=CC(=O)CC[C@@H]4[C@H]3CC[C@]2(C)[C@H]1O`, which “activation” value is on record?
Its value is 11.5% [at 35.3 µM] (inactive).

Which “activation” value does the source give for `COC(=O)C(C)N(C(=O)c1ccco1)c1c(C)cccc1C` (centres undefined) here?
Its value is 0.706% (inactive).

For `C#CC1(O)CCCCC1`, which “activation” value is on record?
The value was 3.04% (inactive).

With `CSc1ccc(C(=O)C(C)(C)N2CCOCC2)cc1` as the compound, how does the “activation” value read?
Its value is -2.11% (inactive).

With `CCCCc1c(C)nc(NCC)nc1OS(=O)(=O)N(C)C` as the compound, how does the “activation” value read?
Its value is 3.95% (inactive).

Tested on: not listed separately
Experiment: G protein-coupled receptor (GPCR) small molecule agonists, calcium flux assay: HEK293 wild type cell line counter screen (AID 1920065)
Conditions: HEK293 WT calcium flux, fluorescence, agonist mode; series mostly up to 57.6 µM; activation: at the top concentration
Procedure, shortened: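 Counter-screen of the Tox21 10K library for non-specific calcium release: dye-loaded cells received compounds in DMSO and were monitored by kinetic fluorescence (480/540 nm, 3 min). Fifteen concentrations, run in triplicate.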

With `CCCN1CCC[C@@H]2Cc3[nH]ncc3C[C@H]21` as the compound, how does the “activation” value read?
The value was -0.745% [at 26.5 µM] (inactive).

For `C=CC[C@]1(O)CC[C@H]2[C@@H]3CCC4=CC(=O)CCC4=C3C=C[C@@]21C`, which “activation” value is on record?
Its value is -1.11% [at 26.5 µM] (inactive).

Which “activation” value does the source give for `NP(N)(=O)NC(=O)c1ccc(F)cc1` here?
The value was 1.03% [at 26.5 µM] (inactive).

With `COc1ccc(C(=O)c2c(C)n(CCN3CCOCC3)c3ccccc23)cc1` as the compound, how does the “activation” value read?
Its value is 3.38% [at 26.5 µM] (inactive).

For `CCOC(=O)COc1ccc(Cl)cc1Cl`, which “activation” value is on record?
The value was -0.645% (inactive).

For `CCOc1cccc(C2(N3CCN(c4ccccc4)CC3)CCC(C)CC2)c1` (centres undefined), which “activation” value is on record?
The value was -1.05% (inactive).

Which “activation” value does the source give for `COP(=O)(OC)Oc1ccc([N+](=O)[O-])cc1` here?
Its value is -0.345% (inactive).

For `COC(=O)N(C(=O)N1COC2(C(=O)OC)Cc3cc(Cl)ccc3C2=N1)c1ccc(OC(F)(F)F)cc1` (centres undefined), which “activation” value is on record?
The value was -0.364% [at 26.5 µM] (inactive).

With `COc1cc(Cl)c(OC)cc1Cl` as the compound, how does the “activation” value read?
Its value is -1.67% (inactive).

With `CC(Cc1ccccc1)NCCn1cnc2c1c(=O)n(C)c(=O)n2C` (centres undefined) as the compound, how does the “activation” value read?
Its value is -0.0645% (inactive).

Which “activation” value does the source give for `Cc1cccc(OP(=O)(Oc2cccc(C)c2)Oc2cccc(C)c2)c1` here?
Its value is -1.61% (inactive).

Which “activation” value does the source give for `OP(O)c1ccccc1` here?
The value was -0.305% (inactive).

With `Oc1ccc2ccc3cccc4ccc1c2c34` as the compound, how does the “activation” value read?
Its value is 2.88% (inactive).

Which “activation” value does the source give for `ClCc1cccc(Cl)c1` here?
The value was 0.265% [at 26.5 µM] (inactive).

Which “activation” value does the source give for `COP(=S)(OC)Oc1c(Cl)cc(C)cc1Cl` here?
Its value is -1.43% (inactive).

With `CCOP(=S)(OCC)SCS(=O)(=O)CC` as the compound, how does the “activation” value read?
Its value is -0.995% (inactive).

With `CCN1CCC2(CC1)COc1cc3c(cc12)N(C(=O)c1ccc(-c2ccc(-c4nnc(C)o4)cc2C)cc1)CC3` as the compound, how does the “activation” value read?
The value was -0.981% (inactive).

For `CN(C)CCc1c[nH]c2cccc(O)c12`, which “activation” value is on record?
Its value is 0.225% (inactive).

Which “activation” value does the source give for `COP(N)(=S)Oc1ccccc1C(=O)OC(C)C` (centres undefined) here?
Its value is -3.08% (inactive).

For `N#Cc1c(-c2ccc(Cl)cc2)[nH]c(C(F)(F)F)c1Br`, which Potency is on record?
Its Potency is 2.45 µM (active).

For `CNP(=O)(OC)Oc1ccc(C(C)(C)C)cc1Cl` (centres undefined), which “activation” value is on record?
The value was -1.05% (inactive).

For `Cc1cccc2sc3nncn3c12`, which “activation” value is on record?
Its value is -0.5% (inactive).

For `CC1(C)CN=C(NN=C(/C=C/c2ccc(C(F)(F)F)cc2)/C=C/c2ccc(C(F)(F)F)cc2)NC1`, which “activation” value is on record?
The value was 1.71% (inactive).

With `COc1cc(CC(C)N)c(OC)cc1Br` (centres undefined) as the compound, how does the “activation” value read?
Its value is -0.355% (inactive).

Which “activation” value does the source give for `O=C(CCl)C(Cl)Cl` here?
The value was 0.515% (inactive).

For `CCC1(c2ccccc2)C(=O)NC(=O)NC1=O`, which “activation” value is on record?
The value was 0.0585% (inactive).

Which “activation” value does the source give for `O=c1[nH]c(Cl)c(Cl)cc1Cl` here?
The value was 0.252% (inactive).

For `CC(=O)[O][Sn]([c]1ccccc1)([c]1ccccc1)[c]1ccccc1`, which Potency is on record?
Its Potency is 38.9 µM (active).

Which “activation” value does the source give for `C=C(Cl)CSC(=S)N(CC)CC` here?
The value was -2.17% (inactive).

With `ClC(Cl)C(Cl)Cl` as the compound, how does the “activation” value read?
The value was -0.0313% (inactive).

For `CC(=O)CCc1ccc2c(c1)OCO2`, which “activation” value is on record?
The value was 0.0193% (inactive).

For `CN(C)C(=O)Nc1cccc(OC(=O)NC(C)(C)C)c1`, which “activation” value is on record?
The value was 0.103% (inactive).

Which “activation” value does the source give for `CNC(=O)Oc1ccc(N(C)C)c(C)c1` here?
The value was -1.68% (inactive).

For `COP(=O)(OC)O/C(=C\Cl)c1cc(Cl)c(Cl)cc1Cl`, which “activation” value is on record?
Its value is -1.31% (inactive).

For `CC(C)(C)c1ccc(OP(=O)(Oc2ccccc2)Oc2ccccc2)cc1`, which “activation” value is on record?
Its value is -1.03% (inactive).

With `CC[C@H]1C[C@H]2[C@@H]3CCC4=CC(=O)CC[C@@H]4[C@H]3CC[C@]2(C)[C@H]1O` as the compound, how does the “activation” value read?
The value was -1.88% [at 26.5 µM] (inactive).

For `COC(=O)C(C)N(C(=O)c1ccco1)c1c(C)cccc1C` (centres undefined), which “activation” value is on record?
The value was -0.627% (inactive).

Which “activation” value does the source give for `C#CC1(O)CCCCC1` here?
The value was -0.091% (inactive).

Which “activation” value does the source give for `CSc1ccc(C(=O)C(C)(C)N2CCOCC2)cc1` here?
Its value is -0.33% (inactive).

With `CCCCc1c(C)nc(NCC)nc1OS(=O)(=O)N(C)C` as the compound, how does the “activation” value read?
The value was -2.54% (inactive).

Source: PubChem BioAssay (Tox21)
